According to PubChem BioAssay (NCATS):
“And” between values parts separate entries of the source, which are not always exact repeats. Equal entries are not always repeated. Inconclusive results are not listed. Entries that show only a call come without a potency. Some structures have more than one record in an assay (separate samples or runs), and their calls can disagree. The source made the active and inactive calls. Calls follow the shape of the dose curve; as a rule, active = well fitted curve in the direction sought with a large enough effect; inconclusive = small, poorly fitted or top-dose-only effect, or another doubt; inactive = no such curve, though single readings can be large; an effect the other way counts as inactive or inconclusive.

What was measured:
[1] = Primary qHTS for inhibitors of nuclear receptor binding SET domain protein 2 (NSD2) in an RCH-ACV wild type WT cells (2C) (AID 1645877); also: nearly all actives have a fitted effect of over 70% in size; also: potency is read from the fitted curve at half-maximal effect
[2] = target: Glutathione peroxidase 1 (Homo sapiens) (UniProt P07203); assay: Primary qHTS Assay for Inhibitors of Recombinant Selenoprotein Glutathione Peroxidase 1 (GPX1) (AID 1845191); also: nearly all actives have a fitted effect of over 65% in size
Summary of the method: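 Recombinant GPX1 (10 nM final) was preincubated with compound for 30 min at room temperature, then reacted with 1 mM GSH, 0.5 mM CHP, 0.5 mM NADPH and 100 nM glutathione reductase; NADPH fluorescence (340/450 nm) was read at 0 and 15 min.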

[3] = target: Phospholipid hydroperoxide glutathione peroxidase GPX4 (Homo sapiens) (UniProt P36969); assay: Primary qHTS Assay for Inhibitors of Recombinant Selenoprotein Glutathione Peroxidase 4 (GPX4) (AID 1845192); also: nearly all actives have a fitted effect of over 65% in size; also: potency is read from the fitted curve at half-maximal effect; as to activity change, negative = inhibition: series mostly up to about 50 µM
Summary of the method: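 GR-coupled readout: 100 nM GR, 1 mM GSH, 0.5 mM NADPH; NADPH fluorescence (ex 340/em 450 nm) read at t=0 and after 15 min RT. GPX4 200 nM, preincubated 30 min with compound; substrate 0.5 mM CHP.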

[4] = target: Luciferin 4-monooxygenase (Photinus pyralis) (UniProt P08659); assay: Primary firefly luciferase (FLuc) qHTS assay for identification of artifact compounds. (AID 1845220); also: nearly all actives have a fitted effect of over 60% in size; also: potency is read from the fitted curve at half-maximal effect; as to activity change, negative = inhibition: series mostly up to about 54 µM
Summary of the method: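 Reaction readout was CCD-imaged luminescence, taken 5 min after adding 10 nM purified firefly enzyme to compound-treated wells holding 10 uM luciferin and ATP in pH 7.6 buffer.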

[5] = Primary fluorescence-based thiol-reactive (MSTI) qHTS assay for identification of artifact compounds. (AID 1845221); also: nearly all actives have a fitted effect of over 65% in size; also: potency is read from the fitted curve at half-maximal effect;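 as to activity change, negative = thiol reactive: series mostly up to about 54 µM; thiol-reactive compounds lower the probe fluorescence signal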
Summary of the method: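 One-hour, room-temperature, dark incubation of compound with 4 uM MSTI in PBS (pH 7.4, 2% DMSO) precedes a fluorescence read at 525 nm excitation, 598 nm emission; Hill-equation fitting yields concentration-response values.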

[6] = tested on: Nanoluciferase (engineered Oplophorus gracilirostris luciferase); assay: Primary Nanoluciferase (NLuc) qHTS assay for identification of artifact compounds. (AID 1845222); also: potency is read from the fitted curve at half-maximal effect;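 as to activity, negative = inhibition: NLuc secreted into diluted conditioned medium of S16 cells; series mostly up to about 54 µM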
Summary of the method: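 Concentration-response data were obtained by luminescence after 5 min with Nano-Glo substrate at 1:100. The enzyme was diluted S16 NLuc-expressing cell medium, preincubated with compound for 15 min at RT. Curves were fitted with a 4-parameter Hill model.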

[7] = Primary redox qHTS assay for identification of artifact compounds. (AID 1845223)
Summary of the method: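 Amplex Red (25 uM) and HRP (250 mU/mL) in HBSS, with compounds for 15 min, then 250 uM DTT for 30 min, room temperature, dark. Fluorescence 525/598 nm read; normalized to DMSO and 10 uM DA3003; Hill fit.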

Sequence of Phospholipid hydroperoxide glutathione peroxidase GPX4 (Homo sapiens) (P36969 whole entry, looked up): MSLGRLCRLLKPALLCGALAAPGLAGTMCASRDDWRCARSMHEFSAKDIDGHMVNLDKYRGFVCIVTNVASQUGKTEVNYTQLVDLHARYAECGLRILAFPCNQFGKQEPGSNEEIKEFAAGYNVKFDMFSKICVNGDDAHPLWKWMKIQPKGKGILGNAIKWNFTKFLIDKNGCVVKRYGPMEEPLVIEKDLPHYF
Sequence of Glutathione peroxidase 1 (Homo sapiens) (P07203 whole entry, looked up): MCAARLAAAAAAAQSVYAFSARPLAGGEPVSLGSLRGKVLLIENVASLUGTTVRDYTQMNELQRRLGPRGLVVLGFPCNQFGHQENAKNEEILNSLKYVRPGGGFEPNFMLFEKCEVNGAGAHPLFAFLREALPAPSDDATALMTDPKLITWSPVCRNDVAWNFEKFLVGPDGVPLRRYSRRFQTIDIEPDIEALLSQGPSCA

Structure (SMILES)	Potency [1]	Potency [2]	activity change, negative = inhibition [3]	Potency [4]	Potency [5]	Potency [6]	Potency [7]	Potency [3]	activity change, negative = inhibition [4]	activity change, negative = thiol reactive [5]	activity, negative = inhibition [6]	redox activity (% of DA3003) [7]
O=C(CCCCCCC(=O)Nc1ccc([C@H]2O[C@@H](CSc3nc(-c4ccccc4)c(-c4ccccc4)o3)C[C@@H](c3ccc(CO)cc3)O2)cc1)NO	2.58 µM (active) and 4.28 µM (active)	inactive	-22.8% [at 9.73 µM] (inactive)	inactive	inactive	inactive	inactive					
c1nc2nc(Nc3ccc(N4CCOCC4)cc3)nc(NC3CCCCC3)c2[nH]1	563 nM (active) and 525 nM (active)	inactive		inactive	0.922 µM (active)	inactive		inactive				
Cn1cc(-c2[nH]c3cc(NC(=O)[C@H](N)C4CCCCC4)cc4c3c2C=NNC4=O)cn1	728 nM (active) and 742 nM (active)	inactive		inactive	21.2 µM (active)	inactive	inactive	inactive				
CN(C1CCc2c(c3ccccc3n2CC(=O)O)C1)S(=O)(=O)c1ccc(F)cc1 (configuration not stated)	inactive	inactive		inactive	2.67 µM (active) and 2.12 µM (active)	inactive		inactive				
C[C@]12CC[C@H](O)CC1=CCC1C2CC[C@]2(C)C(n3cnc4ccccc43)=CCC12 (some centres not stated)	inactive	inactive		inactive	inactive	inactive		inactive				
Cc1ccc2nc(NC(=O)CSc3nc4c(c(=O)n3-c3ccccc3)SCC4)sc2c1	inactive	inactive		inactive	inactive	inactive	inactive	inactive				
COc1cc2nccc(Oc3ccc(NC(=O)C4(C(=O)Nc5ccc(F)cc5)CC4)cc3)c2cc1OC	4.09 µM (active) and 4.68 µM (active)	inactive		inactive	inactive	inactive	inactive	inactive				
CN1CCN(Cc2ccc(NC(=O)Nc3ccc(Oc4cc(NC(=O)C5CC5)ncn4)cc3)cc2C(F)(F)F)CC1	91.6 nM (active) and 186 nM (active)	inactive		inactive	inactive	inactive	inactive	inactive				
O=C(Nc1ncc(-c2cc(C(F)F)nn2-c2c(Cl)cccc2Cl)s1)C1CC1	417 nM (active)	inactive		inactive	inactive	inactive	inactive	inactive				
COc1cc2c(Nc3ccc(NC(=O)c4ccccc4)cc3)ncnc2cc1OCCCN1CCOCC1	5.15 µM (active) and 934 nM (active)	inactive		inactive	inactive			inactive				
C=CC(=O)Nc1cccc(Oc2nc(Nc3ccc(N4CCN(C)CC4)cc3OC)ncc2Cl)c1	5.15 µM (active) and 8.33 µM (active)	inactive		inactive	2.67 µM (active)	inactive	inactive	inactive				
CCCCOc1c(C(=O)c2c(F)cc(C)cc2F)cnc2n[nH]cc12	578 nM (active) and 235 nM (active)	inactive		inactive	inactive	inactive		inactive				
CCCn1c(=O)c2[nH]c(-c3cnn(Cc4cccc(C(F)(F)F)c4)c3)nc2n(CC)c1=O	inactive	inactive		inactive	inactive	inactive		inactive				
CC(=O)Nc1nc(C)c(-c2ccc(Cl)c(S(=O)(=O)NCCO)c2)s1	1320 nM (active)	inactive		inactive	inactive	inactive	inactive	inactive				
CC[C@@H]1C(=O)N(C)c2cnc(Nc3ccc(C(=O)NC4CCC(N5CCN(CC6CC6)CC5)CC4)cc3OC)nc2N1C(C)C (some centres not stated)	36.5 nM (active) and 41.1 nM (active) and 37.2 nM (active)	inactive		inactive	inactive	inactive	inactive	inactive				
Cc1cn(-c2cc(NC(=O)c3ccc(C)c(Nc4nccc(-c5cccnc5)n4)c3)cc(C(F)(F)F)c2)cn1	5.8 µM (active) and 2.35 µM (active)	inactive		inactive	inactive	inactive		inactive				
COc1cccc(-c2ccc(NC(=O)C3=C(C(=O)O)CCC3)c(F)c2)c1	6.49 µM (active) and 3.72 µM (active)	inactive		5360 nM (active)	inactive	12000 nM (active)	inactive	inactive				

Structure (SMILES)	Potency [1]	Potency [2]	activity change, negative = inhibition [3]	Potency [4]	Potency [5]	Potency [6]	Potency [7]	Potency [3]	activity change, negative = inhibition [4]	activity change, negative = thiol reactive [5]	activity, negative = inhibition [6]	redox activity (% of DA3003) [7]
CC(C)CC(=O)Nc1n[nH]c2c1CN(C(=O)C1CCN(C)CC1)C2(C)C	580 nM (active) and 590 nM (active)	inactive		inactive	inactive	inactive	inactive	inactive				
O=C(Nc1nc2cccc(-c3ccc(CN4CCS(=O)(=O)CC4)cc3)n2n1)C1CC1	18.3 µM (active) and 9.34 µM (active)	inactive		inactive	inactive	inactive	inactive	inactive				
Cc1ccc(NC(=O)C2(c3ccc4c(c3)OC(F)(F)O4)CC2)nc1-c1cccc(C(=O)O)c1	inactive	inactive		inactive	inactive	inactive		inactive and 14.1 µM (active)				
O=C(Nc1cc(C(F)(F)F)cc(C(F)(F)F)c1)c1cc(Cl)ccc1O	2.3 µM (active) and 2.95 µM (active)	inactive		inactive		inactive	inactive	inactive				
c1ccc2c(CCNc3ccc(Nc4ccncc4)cc3)c[nH]c2c1	578 nM (active) and 296 nM (active)	inactive			2.67 µM (active)	inactive	inactive	inactive				
Clc1ccc2ncc(-c3cccc(NC4CNC4)n3)n2c1	inactive	inactive			inactive	inactive	inactive					
COc1cc2c(Oc3ccc(NC(=O)C4(C(=O)Nc5ccc(F)cc5)CC4)cc3F)ccnc2cc1OCCCN1CCOCC1	365 nM (active) and 833 nM (active)	inactive			inactive	inactive		inactive				
CCc1c2c(nc3ccc(O)cc13)-c1cc3c(c(=O)n1C2)COC(=O)[C@]3(O)CC	4.7 nM (active)	inactive		inactive		inactive	inactive	inactive				
CC[C@@]1(O)C(=O)OCc2c1cc1n(c2=O)Cc2cc3cc(O)ccc3nc2-1	11.8 nM (active)	inactive		inactive		inactive		inactive				
COc1ccc2c(OCc3nnc4ccc(-c5ccccc5)nn34)ccnc2c1	inactive	inactive			inactive	inactive		inactive				
O=C(Cc1ccc(-c2ccc(OCCN3CCOCC3)cc2)cn1)NCc1ccccc1	258 nM (active) and 105 nM (active)	inactive			inactive	inactive	inactive					
CC(C)c1cnn2c(NCc3ccccc3)cc(N[C@@H](CO)[C@H](O)CO)nc12	515 nM (active) and 166 nM (active)	inactive		inactive		inactive	inactive	inactive				
CC(C)c1nn(-c2c(Cl)cccc2Cl)c2nc(Cc3ccc(OCCO)cc3)[nH]c(=O)c12	25.8 nM (active) and 41.7 nM (active)	inactive		inactive	inactive	inactive	inactive					
Cc1ccc(C(=O)Nc2ccc(CN3CCN(C)CC3)c(C(F)(F)F)c2)cc1C#Cc1cnc2cccnn12	91.6 nM (active) and 209 nM (active)	inactive			inactive	inactive	inactive	inactive				
Cc1cc(Nc2cc(CN3CCOCC3)c3nc(C)c(Cc4ccc(Cl)cc4F)n3n2)n[nH]1	2.59 µM (active) and 1.18 µM (active)	inactive				inactive		inactive				
COc1cc(Nc2ncc(F)c(Nc3ccc4c(n3)N(COP(=O)(O)O)C(=O)C(C)(C)O4)n2)cc(OC)c1OC	1.15 µM (active) and 5.17 µM (active) and 1.66 µM (active)	inactive		inactive		inactive	inactive					
CC(=O)c1c(C)c2cnc(Nc3ccc(N4CCNCC4)cn3)nc2n(C2CCCC2)c1=O	1320 nM (active)	inactive							1.06% [at 6.45 µM] (inactive)	7.61% [at 6.41 µM] (inactive)	0% [at 6.45 µM] (inactive)	-5.59% [at 6.41 µM] (inactive)
